The subject of one test is Hek293T. The experiment in a line: Primary qHTS to identify gynecologic anti-cancer compounds using libraries of approved drugs and bioactive compounds (AID 1345084). Further: nearly all actives have a fitted effect of over 55% in size. Further: potency means the concentration at half of the fitted maximal effect. Conditions: Gynecologic cancer cell panel viability, ATPlite luminescence, 48 h, control line for the selectivity index; series mostly up to 57.5 µM. The procedure, abridged: (§1)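 48 h compound exposure at 37 C, 5% CO2; five-point qHTS. ATPlite luminescence readout of cell ATP.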

In another test the test system is JEG-3. The test is described as above. As to conditions: Gynecologic cancer cell panel viability, ATPlite luminescence, 48 h; series mostly up to 57.5 µM. In outline:
as §1
(In general: In ATP-based viability assays light output follows the ATP content of the culture.)

The subject of the next test is OV90. The test is described as above. As to conditions: Gynecologic cancer cell panel viability, ATPlite luminescence, 48 h; series mostly up to 57.5 µM. In outline: as §1
The test system of another test is PA-1. Described as above. Conditions: Gynecologic cancer cell panel viability, ATPlite luminescence, 48 h; series mostly up to 57.5 µM. The procedure, abridged: as §1
The next test relates to SKOV3. The description is as above. As to conditions: Gynecologic cancer cell panel viability, ATPlite luminescence, 48 h; series mostly up to 57.5 µM. The procedure, abridged:
as §1

For another test, the system named is Tov-21-G. The test is described as above. Conditions: Gynecologic cancer cell panel viability, ATPlite luminescence, 48 h; series mostly up to 57.5 µM. The procedure, abridged: as §1
A further test has as its system Tov112D. Described as above. Conditions: Gynecologic cancer cell panel viability, ATPlite luminescence, 48 h; series mostly up to 57.5 µM. In outline:
as §1

The nature of test [1]: Drug repurposing screens with cells derived from glioblastoma tumor samples (AID 1345199). Further: nearly all actives have a fitted effect of over 40% in size. As to conditions: GBM patient neurospheres viability, ATP luminescence, 48 h. The procedure, abridged: (§2)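 Primary testing used CD133+ neurospheres from four GBM patients, seven concentrations, 48 h exposure and ATP-based viability; confirmation added three slower-growing patient lines.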

Another test concerns astro. The test is described as above. As to conditions: viability, ATP luminescence, 48 h; series mostly up to 45.9 µM. In outline: as §2
A short description of test [2]: qHTS assay to identify inhibitors of the type 1 interferon - major histocompatibility complex class I in skeletal muscle: Counter screen cell viability and HiBit confirmation (AID 1347412). Further: potency means the concentration at half of the fitted maximal effect. On all read-outs here: nearly all actives have a fitted effect of over 60% in size. Conditions: iHSKM muscle cells + IFN-b, HiBiT or CellTiter-Glo, 24 h; for activity change, negative = inhibition: at 45.9 µM (top of the series). In outline:
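HLA-B*08:01–HiBiT knock-in immortalized human myoblasts (C25cl48) stimulated with 4.0 ng/ml human IFN-beta and dosed with compound in a 12-point 1:3 titration (top final 46 uM). After 24 hrs at 37 C, HiBiT lytic luminescence or CellTiter Glo ATP read out.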

Where [3] appears, read: at 20 µM (top of the series), tumour line C.
Where [4] appears, read: at 21.2 µM (top of the series), tumour line B.
[5] abbreviates: at 21.2 µM (top of the series), tumour line D.
[6] abbreviates: at 21.3 µM (top of the series), tumour line A.
[7] abbreviates: at 45.9 µM (top of the series), tumour line B.
Setting [8] is: at 45.9 µM (top of the series), tumour line D.
The mark [9] stands for this setting: at 46.1 µM (top of the series), tumour line C.
[10] abbreviates: at 46 µM (top of the series), tumour line A.

Molecules are shown by their SMILES. Results filed as inconclusive are left out. A number with no mark means an inactive call. Activity calls are given as the source filed them. The call rests on the fitted dose curve; in most records, active means well fitted curve in the direction sought with a large enough effect; inconclusive means small, poorly fitted or top-dose-only effect, or another doubt; inactive means no such curve, though single readings can be large; an effect the other way counts as inactive or inconclusive.
On the % scale 0 is the no-effect control and ±100 the full control effect.

With `CCC(=O)O[C@]1(C(=O)SCF)[C@H](C)C[C@H]2[C@@H]3C[C@H](F)C4=CC(=O)C=C[C@]4(C)[C@@]3(F)[C@@H](O)C[C@@]21C`, the Potency result in the test with Hek293T, in the test on JEG-3, in the test on OV90, in the test with PA-1, with SKOV3 and in the test with Tov-21-G was “inactive” in each case. Also, the Potency result in the test with Tov112D and in the test on astro was “inactive” each time. Further, the activity, negative = cell killing in test [1] (setting [3]) is -9.5%; in [1] (setting [4]), -18.7%; in test [1] (setting [5]), 13.1%; in [1] (setting [6]) it was -14.8%. In addition, the activity change, negative = inhibition in test [2] (HiBiT) is -26.7%; in test [2] (Viability), 10%.
For `COc1ncnc(NS(=O)(=O)c2ccc(N)cc2)c1OC`, the Potency result with Hek293T, in the test with JEG-3, with OV90, in the test on PA-1, in the test on SKOV3 and with Tov-21-G was “inactive” throughout. The Potency entry in the test on Tov112D and in the test with astro was “inactive” throughout. Further, the activity, negative = cell killing in test [1] (setting [7]) is -5.91%; in test [1] (setting [8]) it was -22.1%; in test [1] (setting [9]), -21.2%.
Consider `COc1ccc(C(=O)CC(=O)c2ccc(C(C)(C)C)cc2)cc1`, for which the Potency result in the test with Hek293T, with JEG-3, in the test with OV90, with PA-1, with SKOV3 and with Tov-21-G was “inactive” in each case. Also, the Potency entry in the test with Tov112D and with astro was “inactive” in each case. In addition, the figures for the activity, negative = cell killing in test [1] (setting [8]) and in test [1] (setting [9]) were -26.5% and 3.24%, respectively.
In the case of `COC(c1ccccc1)(c1ccccc1)[C@H](Oc1nc(C)cc(C)n1)C(=O)O`, the Potency entry in the test with Hek293T, in the test with JEG-3, in the test on OV90, with PA-1 and with SKOV3 was “inactive” throughout. Moreover, the activity, negative = cell killing in [1] (setting [7]) was -11%; in test [1] (setting [8]), -22.7%; in test [1] (setting [10]) it was -16.8%; in test [1] (setting [9]), 2.92%.
With `CN(CCOc1ccc(CC2SC(=O)NC2=O)cc1)c1ccccn1` (configuration not stated), the Potency result in the test with Hek293T, in the test on JEG-3, in the test with PA-1, in the test on SKOV3, in the test with Tov-21-G and in the test with Tov112D was “inactive” each time. Besides, the Potency result in the test on astro was “inactive”. In addition, the activity, negative = cell killing in test [1] (setting [7]) was -18.3%; in test [1] (setting [8]), -26.6%; in test [1] (setting [10]), -36.2%; in test [1] (setting [9]) it was 15.3%.
Turning to `CS(=O)(=O)c1ccc([C@@H](O)[C@@H](CO)NC(=O)C(Cl)Cl)cc1`, the Potency result in the test with Hek293T, in the test with JEG-3, with OV90, in the test with PA-1, in the test on SKOV3 and in the test on Tov112D was “inactive” each time. In addition, the Potency result in the test with astro is “inactive”. The activity, negative = cell killing was -12.8% in [1] (setting [3]), -9.12% in test [1] (setting [4]), -24.7% in test [1] (setting [5]) and -19.8% in test [1] (setting [6]).
`COc1c(N2CCNC(C)C2)c(F)cc2c(=O)c(C(=O)O)cn(C3CC3)c12` (configuration not stated): the Potency entry with Hek293T, in the test on JEG-3, in the test on OV90, in the test with PA-1, in the test on Tov-21-G and with Tov112D was “inactive” each time. For the same molecule, the activity, negative = cell killing in [1] (setting [7]) is -10.7%; in [1] (setting [8]), -20.8%; in [1] (setting [9]), 14.5%.
On to `Clc1ccccc1CN1CCc2sccc2C1`, for which the Potency result in the test on Hek293T, in the test with JEG-3, with OV90, in the test with SKOV3, in the test on Tov-21-G and with Tov112D was “inactive” in each case. In addition, the Potency entry in the test with astro was “inactive”. Also, the results for the activity, negative = cell killing in test [1] (setting [7]), in test [1] (setting [8]) and in test [1] (setting [9]) were -14.5%, -10.5% and 4.64%, respectively.
For the molecule `COc1ccc(-c2ccc3cc(C(=O)O)ccc3c2)cc1C12CC3CC(CC(C3)C1)C2`, the Potency entry in the test on Hek293T, in the test with JEG-3, in the test with OV90, in the test on PA-1, with SKOV3 and with Tov-21-G was “inactive” throughout. The Potency entry in the test on Tov112D and with astro was “inactive” in each case.
Turning to `CC(C)C[C@H](NC(=O)[C@H](CCc1ccccc1)NC(=O)CN1CCOCC1)C(=O)N[C@@H](Cc1ccccc1)C(=O)N[C@@H](CC(C)C)C(=O)[C@@]1(C)CO1`, the Potency in the test on Hek293T was 251 nM (active); with OV90, 251 nM (active); in the test with PA-1 it was 89.1 nM (active); in the test on SKOV3, 0.251 µM (active); in the test with Tov-21-G it was 251 nM (active); in the test with Tov112D, 708 nM (active). Moreover, the Potency in test [2] (HiBiT) was 88.3 nM (active). Moreover, the Potency result with JEG-3 was “inactive”.
Consider `CC(C)(C)NC(=O)[C@H]1CC[C@H]2[C@@H]3CC[C@H]4NC(=O)C=C[C@]4(C)[C@H]3CC[C@]12C`, for which the Potency entry in the test on Hek293T, in the test with JEG-3, in the test with PA-1, with Tov-21-G, with Tov112D and in the test with astro was “inactive” in each case. The Potency in the test with SKOV3 is 12.6 µM (active). Further, the activity, negative = cell killing in test [1] (setting [3]) was -3.62%; in [1] (setting [4]) it was -10.8%; in [1] (setting [5]), -2.64%; in [1] (setting [6]) it was -15%.

The values above are taken from PubChem BioAssay (NCATS).
